Laboratory results as given in PubChem BioAssay (EPA / NIEHS).
Results filed as inconclusive are left out. The source made the active and inactive calls. Rule for the calls: active = hit-call score of the fitted dose curve at least 0.9, where 1 is the maximum; inconclusive = response in the unintended direction; inactive = score below 0.9.

assay: ATG_M_06_TRANS: Attagene TRANS-FACTORIAL HepG2 Assay for M06 Transcription Factor (Internal Marker) (AID 2282983); settings: HepG2 Attagene TRANS M06 internal marker reporter
Protocol: ATG_TRANS is a cell-based, multiplexed-readout assay that uses HepG2, a human liver cell line, with measurements taken at 24 hours after chemical dosing in a 24-well plate.ATG_M_06_TRANS is one of 30 assay component(s) measured or calculated from the ATG_TRANS assay. It is designed to make measurements of mRNA induction, a form of inducible reporter, as detected with fluorescence intensity signals by Reverse transcription polymerase chain reaction (RT-PCR) and Capillary electrophoresis technology.Data from the assay component ATG_M_06_TRANS was analyzed into 1 assay endpoint. This assay endpoint, ATG_M_06_TRANS, was analyzed in the positive analysis fitting direction relative to DMSO as the negative control and baseline of activity. Using a type of inducible reporter, measures of mRNA for gain-of-signal activity can be used to understand the background control at the transcription factor-level as they relate to the gene . Furthermore, this assay endpoint can be referred to as a secondary readout, because this assay has produced multiple assay endpoints where this one serves a background control function. To generalize the intended target to other relatable targets, this assay endpoint is annotated to the background measurement intended target family, where the subfamily is internal marker.
Human liver HepG2 cells are transiently transfected with multiple reporter transcription units (MRTUs) in 6-well plates using FuGene 6 reagent (Roche; 3 ml FuGene/1 mg DNA). The MRTU constructs are regulated by a cis-regulating element (promoter). […] A major difference between the CIS and TRANS system is that in CIS activities of endogenous TFs are measured, whereas the TRANS assay evaluates changes in activities of exogenous, chimeric NR-Gal4 proteins. […] At the end of 24 hour incubation, total RNA was isolated using TriZol reagent (Invitrogen). The isolated RNA is then reverse-transcribed using oligo(dT) primer and Mo-MLV reverse transcriptase (Invitrogen) with DNAse I (Ambion) treatment for 30 min. The one-tenth of the produced cDNA was amplified by PCR using Taq DNA polymerase (Invitrogen) and two reporter sequence-specific primers. The PCR products were fluorescently labeled by primer extension with 6-arboxyfluorescein (6-FAM) 5'-labeled reporter sequence-specific primer (2 min at 95 C, 20 s at 68 C and 10 min at 72 C) and these products were digested with 5U of HpaI (New England Biolabs) for 2h at 37 C. The fragments were purified using Qiaquick PCR columns (Qiagen), analyzed on an ABI 3130xL genetic analyzer (Applied Biosystems) with peak positions identified by using a set of X-rhodamine (ROX)-labeled MapMarker1000 molecular weight standards (BioVentures). The raw capillary electrophoresis data was processed using Attagraph software (Attagene).

outcome, inactive:
CC(=O)O[C@]1(C(C)=O)CC[C@H]2[C@@H]3C=C(Cl)C4=CC(=O)[C@@H]5C[C@@H]5[C@]4(C)[C@H]3CC[C@@]21C
CC(C)(C)c1ccccc1
NCCOCCOCCN
O=C(O)CN(CC(=O)O)CC(=O)O
NC1CCCCC1
C=CCc1ccc(OC)c(OC)c1
Cn1cnc2c1c(=O)[nH]c(=O)n2C
CC(C)NCC(O)c1ccc(O)c(O)c1 (stereo not given)
Cc1ccc(C(C)(C)C)c(O)c1
CS(=O)(=O)c1ccc([C@@H](C[C@H]2CCC(=O)C2)C(=O)Nc2cnccn2)cc1Cl
CCCCCCCCCCCCCCCCO
C/C=C/C=C/C(=O)O
O=C(O)c1[nH]n(-c2ccc(S(=O)(=O)O)cc2)c(=O)c1N=Nc1ccc(S(=O)(=O)O)cc1
CCCCCCC(C=O)=Cc1ccccc1
CCN(CC)CCOc1ccc(C(=C(Cl)c2ccccc2)c2ccccc2)cc1
S=c1[nH]c2ccccc2s1
c1ccc2occc2c1
CCCCOC(=O)CCCCC(=O)OCCCC
CC(C)OC(=O)C(C)(C)Oc1ccc(C(=O)c2ccc(Cl)cc2)cc1
COC(=O)CCCC(=O)OC
Oc1ccc(O)cc1
O=C(Oc1ccccc1)c1cccc(C(=O)Oc2ccccc2)c1
COC(=O)[C@H]1[C@H]2C[C@@H]3c4[nH]c5cc(OC)ccc5c4CCN3C[C@H]2C[C@@H](OC(=O)c2cc(OC)c(OC)c(OC)c2)[C@@H]1OC
O=NO
Cc1ccc(-c2cc(C(F)(F)F)nn2-c2ccc(S(N)(=O)=O)cc2)cc1
NC=O
O=C1c2c(O)cccc2Cc2cccc(O)c21
CC(=O)CC(c1ccccc1)c1c(O)c2ccccc2oc1=O (stereo not given)
O=Cc1ccccc1C=O
CCCCCCC(CCCCCCCCCCC(=O)OCC(COC(C)=O)OC(C)=O)OC(C)=O (stereo not given)
CCCCCCCCCCCCCCOS(=O)(=O)O
CC(=O)[C@@]1(O)CC[C@H]2[C@@H]3CCC4=CC(=O)CC[C@]4(C)[C@H]3CC[C@@]21C
CCc1nc(N)nc(N)c1-c1ccc(Cl)cc1
CCCCCCCC(=O)OC
O=[Si]=O
OCC(CO)n1cnc(-c2ccc(F)cc2)c1-c1ccnc(Oc2ccccc2)n1
CC1=C(C)S(=O)(=O)CCS1(=O)=O
CCCCC(CC)COP(=O)(OCC(CC)CCCC)OCC(CC)CCCC (stereo not given)
O=C1NC(=O)C(c2ccccc2)(c2ccccc2)N1
CCc1cc(C2=C(C(=O)O)N(c3ccccc3C(F)(F)F)S(=O)(=O)c3ccccc32)cc2c1OCO2
